From PubChem BioAssay (NCATS)
Results filed as inconclusive are left out. A structure can be active in one record and inactive in another. Calls of active or inactive are those of the source. Unless noted, calls follow the shape of the dose curve; as a rule, active = well fitted curve in the direction sought with a large enough effect; inconclusive = small, poorly fitted or top-dose-only effect, or another doubt; inactive = no such curve, though single readings can be large; an effect the other way counts as inactive or inconclusive.

Assays:
[1] = biological target: Ubiquitin carboxyl-terminal hydrolase 2 (Homo sapiens) (UniProt O75604); assay: qHTS Validation Assay for Inhibitors of Ubiquitin-specific Protease USP2a Using CHOP2 as the Reporter (AID 463106)
Method in brief: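 10nM USP2 core + cpd, 30min RT; add 25nM Ub-CHOP2/25nM substrate; 60min RT; FI 485/531nm. Buffer Tris pH 8.0, CaCl2, BME, CHAPS. Norm. to NEM = 100% inhibition; time-zero read flags fluorescent artifacts.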

[2] = biological target: DNA polymerase III PolC-type (Bacillus subtilis (strain 168)) (UniProt P13267); assay: qHTS Validation Assay for the Inhibitors of DNA Replication in Gram-Positive Bacteria (AID 485295);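 also: reconstituted holoenzyme with PolC plus beta clamp SSB and primase; PicoGreen fluorescence of double-stranded DNA made on primed circular M13 template; series mostly up to about 57 µM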
Method in brief: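 Double-stranded DNA product detected by PicoGreen fluorescence after EDTA quench. Compound incubated with B. subtilis holoenzyme (PolC, beta subunit, SSB, primase) before substrate addition; primed replication of M13Gori with dNTPs and NTPs at room temperature; DMSO defines 0% inhibition.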

[3] = biological target: Tumor susceptibility gene 101 protein (Homo sapiens) (UniProt Q99816); assay: qHTS Validation Assay for Iinhibitors of HIV-1 Budding by Blocking the Interaction of PTAP/TSG101 (AID 485342; calls by dose curve)
Method in brief: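 Fluorescence polarization of 50 nM FITC-PTAP peptide bound to 10 uM Tsg101 binding domain was read after 20 min room-temperature incubation with compounds, in 10 mM HEPES pH 7.5, 0.15 M NaCl, 0.01% Tween 20.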

[4] = qHTS Validation Assay to Find Inhibitors of Chronic Active B-Cell Receptor Signaling (AID 485345; active = well fitted curve in the direction sought with a large enough effect in the main read-out, with a control signal flat, not every such curve was filed as active)
Method in brief: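 Read-out: ratio of filter-corrected green (IkappaBalpha fusion) to red (native) luciferase signal in doxycycline-induced TMD8 cells after 4 h at 37C. Titration spanned 46 uM–3 nM; Data were normalised to basal cells and 10 uM MG-132 wells.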

[5] = biological target: Beta-2 adrenergic receptor (Homo sapiens) (UniProt P07550); assay: qHTS validation assay of beta-arrestin-biased ligands of beta2-adrenergic receptor (AID 485366)
Method in brief: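 Values derive from curve-fitted %Activity of a luminescent beta-arrestin recruitment reporter; compounds tested up to 46 microM on Tango cells for 18 hr at 37 degrees C, 5% CO2.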

[6] = Quantitative high throughput screen for delayed death inhibitors of the malarial parasite plastid, 48 hour incubation (AID 488752); also: nearly all actives have a fitted effect of over 65% in size; also: potency is read from the fitted curve at half-maximal effect
Method in brief: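 One parasite generation (48 h, 37 C, 5% CO2) of luciferase-reporter P. falciparum in erythrocytes is run with test compound; decreased luminescence indicates inhibited growth.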

[7] = biological target: Thioredoxin reductase 1, cytoplasmic (Rattus norvegicus) (UniProt O89049); assay: qHTS Assay for Inhibitors of Mammalian Selenoprotein Thioredoxin Reductase 1 (TrxR1) (AID 488773); details: Potency: inhibition;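 also: drop in NADPH fluorescence over an 8 min run after selenite addition; series mostly up to about 57 µM; nearly all actives have a fitted effect of over 40% in size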
Method in brief: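 Steps: enzyme (90 nM) plus NADPH (400 uM final), 5 min at ~22 deg C; compound added, 15 min; selenite (400 uM final) added; fluorescence followed for 8 min. Concentration-response curves derived from the normalized delta values.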

[8] = biological target: Flap endonuclease 1 (Homo sapiens) (UniProt P39748); assay: qHTS Validation Assay for the Inhibitors of Human Flap endonuclease 1 (FEN1) (AID 488816)
Method in brief: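 Readings taken at 0 and 15 min after starting the reaction with 50 nM (final) substrate supplied the signal. Compounds had first sat with 10 nM FEN1 reagent for 15 min at room temperature. Values come from Hill-equation concentration-response fits.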

[9] = biological target: M-phase phosphoprotein 8 (Homo sapiens) (UniProt Q99549); assay: qHTS Validation Assay for Inhibitors for MPP8 Chromodomain Interactions with Methylated Histone Tails (AID 488949); also: nearly all actives have a fitted effect of over 55% in size; also: potency is read from the fitted curve at half-maximal effect
Method in brief: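 AlphaScreen proximity signal from streptavidin donor and Ni-chelate acceptor beads (10 ug/mL each) reported binding of MPP8 to trimethyl-K9 H3(1-18) peptide, both at 50 nM. The complex formed 30 min before a 30 min compound exposure at room temperature, in PBS pH 7.4.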

[10] = biological target: Chromobox protein homolog 1 (Homo sapiens) (UniProt P83916); assay: qHTS Validation Assay for Inhibitors of HP1-beta Chromodomain Interactions with Methylated Histone Tails (AID 488953);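 also: loss of AlphaScreen luminescence from HP1-beta binding biotinylated H3K9me3 peptide; series mostly up to about 110 µM; nearly all actives have a fitted effect of over 50% in size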
Method in brief: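 Measured as loss of AlphaScreen luminescence from streptavidin donor and nickel acceptor beads (10 ug/mL final) bridging HP1-beta and biotin-H3(1-18)K9me3, each 50 nM. Compounds met the preassembled complex for 30 min at RT.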

[11] = biological target: Methanococcus maripaludis chaperonin (MmCpn) (UniProt Q6LX38); assay: High-Throughput Screening for Modulators of Cytosolic Chaperonin Activity: MmCpn Primary Screen (AID 488978);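 also: 50 nM MmCpn enzyme hydrolysing 30 µM ATP at 37 °C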
Method in brief: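 ATPase activity of 50 nM MmCpn was assayed with 30 uM ATP, 10 minutes at 37C, after a 5 min compound preincubation at room temperature. ADP production was read as HTRF emission at 590 and 665 nm.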

[12] = biological target: Transient receptor potential cation channel subfamily V member 1 (Homo sapiens) (UniProt Q8NER1); assay: HTS Assay for Compounds that Act as Enhancers of the Vanilloid Receptor 1 (AID 488979)
Method in brief: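 Calcium influx kinetics via Fluo-8 (480/520 nm) in TRPV1-expressing cells, 2000/well cultured overnight at 35.5C. Compound-alone read 3 min (agonist phase), followed by EC20 capsaicin challenge for 2 min (enhancer phase).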

[13] = biological target: Thyrotropin receptor (Homo sapiens) (UniProt P16473); assay: qHTS Assay for Antagonists of the Thyroid Stimulating Hormone Receptor (AID 488980); also: series mostly up to about 58 µM
Method in brief: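 Inhibition of cAMP raised by EC80 TSH (4 nM final) was read by HTRF, with lysate cAMP competing against cAMP-d2 for cryptate antibody after 30 min at room temperature. The cells were transfected HEK293 held in phosphodiesterase inhibitor RO 20-1724 at 70 uM.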

[14] = biological target: D(1A) dopamine receptor (Homo sapiens) (UniProt P21728); assay: HTS Assay for Allosteric Agonists of the Human D1 Dopamine Receptor: Primary Screen for Agonists (AID 488981)
Method in brief: (§1)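 Calcium flux in an inducible, force-coupled HEK293 Trex D1 line (overnight at 30 C): agonist mode is the 180 s kinetic read after compound; potentiator mode is the following 180 s read after dopamine at EC20.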

[15] = biological target: D(1A) dopamine receptor (Homo sapiens) (UniProt P21728); assay: HTS Assay for Allosteric Agonists of the Human D1 Dopamine Receptor: Primary Screen for Potentiators (AID 488982)
Method in brief: as §1

[16] = biological target: D(1A) dopamine receptor (Homo sapiens) (UniProt P21728); assay: HTS Assay for Allosteric Agonists of the Human D1 Dopamine Receptor: Primary Screen for Antagonists (AID 488983);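 also: calcium flux response to an EC80 dopamine challenge measured with no-wash dye; nearly all actives have a fitted effect of over 65% in size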; also: potency is read from the fitted curve at half-maximal effect
Method in brief: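 Screening of inducible HEK293 T-REx D1 cells: compound first, EC80 dopamine 180 s later, each phase read kinetically for calcium over 180 s.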

[17] = Quantitative high throughput screen for delayed death inhibitors of the malarial parasite plastid, 96 hour incubation (AID 488745);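 also: luciferase-expressing P. falciparum in erythrocytes at 2% hematocrit and 0.1% parasitemia; series mostly up to about 29 µM; nearly all actives have a fitted effect of over 70% in size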
Method in brief: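 Growth of reporter-bearing P. falciparum in red cells is measured after 96 h with compound, covering two erythrocytic cycles. Luminescence from the integrated luciferase serves as the growth signal.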

[18] = biological target: Thioredoxin reductase 1, cytoplasmic (Rattus norvegicus) (UniProt O89049); assay: qHTS Assay for Substrates of Mammalian Selenoprotein Thioredoxin Reductase 1 (TrxR1) (AID 488772);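 also: NADPH fluorescence in the first read after selenite addition and not the 8 min delta; series mostly up to about 57 µM; a drop in NADPH fluorescence below the no-compound background marks a TrxR1 substrate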
Method in brief: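 Quantitative HTS in Tris-HCl buffer at pH 7.5 with EDTA and Tween-20, using rat TrxR1, 400 uM NADPH and 400 uM selenite (final). A fall in initial NADPH fluorescence relative to background marked substrate behaviour.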

[19] = biological target: ATP-dependent 6-phosphofructokinase (Trypanosoma brucei brucei) (UniProt O15648); assay: qHTS Validation Assay to Find Inhibitors of T. brucei phosphofructokinase (AID 485368)
Method in brief: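 Enzyme reaction in triethanolamine buffer pH 8.0 with 5 mM MgCl2, 0.01% Tween20 and 0.1% BSA; PFK 1.25 nM, F6P 0.5 mM, ATP 0.1 mM, 45 min RT. ADP quantified by ADP-Glo.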

[20] = biological target: Tyrosyl-DNA phosphodiesterase 1 (Homo sapiens) (UniProt Q9NUW8); assay: Confirmation Assay for Inhibitors of Tyrosyl-DNA Phosphodiesterase (TDP1) (AID 489007); details: recombinant human TDP1 enzymatic activity, dose-response; also: potency is read from the fitted curve at half-maximal effect; nearly all actives have a fitted effect of over 40% in size
Method in brief: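 Confirmation of primary-screen follow-ups in a qHTS format. Substrate cleavage by Tdp1 (1 nM) of a 3'-phosphotyrosine-FITC, 5'-biotin oligo (15 nM) was monitored as decreased AlphaScreen signal after a 5 min room-temperature reaction.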

Measured: Potency

Sequence of Beta-2 adrenergic receptor (Homo sapiens) (P07550 whole entry, looked up): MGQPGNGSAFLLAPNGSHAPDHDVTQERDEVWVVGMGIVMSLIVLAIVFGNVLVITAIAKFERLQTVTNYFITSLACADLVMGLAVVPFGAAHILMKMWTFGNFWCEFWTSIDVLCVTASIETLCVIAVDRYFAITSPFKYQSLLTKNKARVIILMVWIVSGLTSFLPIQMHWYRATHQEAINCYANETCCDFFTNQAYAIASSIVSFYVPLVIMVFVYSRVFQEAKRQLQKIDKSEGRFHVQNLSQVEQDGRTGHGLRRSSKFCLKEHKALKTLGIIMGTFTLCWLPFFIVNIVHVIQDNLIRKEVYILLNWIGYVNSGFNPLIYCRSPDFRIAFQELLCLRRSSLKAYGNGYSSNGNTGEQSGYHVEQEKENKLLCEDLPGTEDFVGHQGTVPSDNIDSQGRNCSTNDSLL
Sequence of Thioredoxin reductase 1, cytoplasmic (Rattus norvegicus) (O89049 whole entry, looked up): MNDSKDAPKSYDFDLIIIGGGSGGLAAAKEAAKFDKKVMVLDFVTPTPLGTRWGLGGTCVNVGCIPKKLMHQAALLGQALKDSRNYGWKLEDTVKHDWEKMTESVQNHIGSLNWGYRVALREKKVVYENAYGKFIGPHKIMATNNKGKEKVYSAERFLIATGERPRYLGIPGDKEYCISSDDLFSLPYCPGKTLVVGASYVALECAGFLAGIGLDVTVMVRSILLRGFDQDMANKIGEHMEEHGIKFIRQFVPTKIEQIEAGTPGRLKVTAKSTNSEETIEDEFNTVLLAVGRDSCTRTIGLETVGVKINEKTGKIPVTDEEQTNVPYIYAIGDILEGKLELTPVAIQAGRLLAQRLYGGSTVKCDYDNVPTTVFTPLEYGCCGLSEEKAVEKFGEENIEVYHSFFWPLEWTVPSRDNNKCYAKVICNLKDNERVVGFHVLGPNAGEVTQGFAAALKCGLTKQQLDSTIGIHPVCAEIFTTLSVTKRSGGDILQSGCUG
Sequence of Thyrotropin receptor (Homo sapiens) (P16473 whole entry, looked up): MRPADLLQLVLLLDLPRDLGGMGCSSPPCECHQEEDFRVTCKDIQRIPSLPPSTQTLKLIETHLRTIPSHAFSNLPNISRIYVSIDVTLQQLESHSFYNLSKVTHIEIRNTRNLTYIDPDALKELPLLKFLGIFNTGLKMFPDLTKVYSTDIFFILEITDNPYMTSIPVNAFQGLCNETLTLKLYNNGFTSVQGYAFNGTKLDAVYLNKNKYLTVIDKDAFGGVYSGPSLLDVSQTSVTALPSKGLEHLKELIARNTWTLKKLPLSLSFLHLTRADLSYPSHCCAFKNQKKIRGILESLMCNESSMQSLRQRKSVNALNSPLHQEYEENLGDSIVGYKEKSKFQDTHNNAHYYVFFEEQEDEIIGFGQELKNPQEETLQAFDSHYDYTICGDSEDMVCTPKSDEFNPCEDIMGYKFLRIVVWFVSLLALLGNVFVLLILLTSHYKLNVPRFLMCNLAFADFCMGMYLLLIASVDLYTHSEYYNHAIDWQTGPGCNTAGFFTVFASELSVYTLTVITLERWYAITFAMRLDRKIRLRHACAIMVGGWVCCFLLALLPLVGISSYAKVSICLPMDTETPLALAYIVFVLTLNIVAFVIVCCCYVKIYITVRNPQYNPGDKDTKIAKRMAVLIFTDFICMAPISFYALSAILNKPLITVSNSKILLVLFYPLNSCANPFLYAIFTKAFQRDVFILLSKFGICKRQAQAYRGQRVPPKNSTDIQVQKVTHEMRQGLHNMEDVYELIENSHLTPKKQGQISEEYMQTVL
Sequence of Flap endonuclease 1 (Homo sapiens) (P39748 whole entry, looked up): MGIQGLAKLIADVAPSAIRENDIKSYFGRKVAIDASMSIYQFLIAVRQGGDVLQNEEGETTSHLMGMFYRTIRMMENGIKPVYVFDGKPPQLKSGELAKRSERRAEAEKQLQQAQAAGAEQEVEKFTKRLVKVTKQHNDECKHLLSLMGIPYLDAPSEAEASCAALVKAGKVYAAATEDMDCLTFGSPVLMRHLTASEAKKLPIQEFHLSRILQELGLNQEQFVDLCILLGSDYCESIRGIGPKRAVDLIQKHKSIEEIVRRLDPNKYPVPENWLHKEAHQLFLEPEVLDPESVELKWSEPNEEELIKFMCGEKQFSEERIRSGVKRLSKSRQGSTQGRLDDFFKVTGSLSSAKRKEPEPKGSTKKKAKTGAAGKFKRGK
Sequence of D(1A) dopamine receptor (Homo sapiens) (P21728 whole entry, looked up): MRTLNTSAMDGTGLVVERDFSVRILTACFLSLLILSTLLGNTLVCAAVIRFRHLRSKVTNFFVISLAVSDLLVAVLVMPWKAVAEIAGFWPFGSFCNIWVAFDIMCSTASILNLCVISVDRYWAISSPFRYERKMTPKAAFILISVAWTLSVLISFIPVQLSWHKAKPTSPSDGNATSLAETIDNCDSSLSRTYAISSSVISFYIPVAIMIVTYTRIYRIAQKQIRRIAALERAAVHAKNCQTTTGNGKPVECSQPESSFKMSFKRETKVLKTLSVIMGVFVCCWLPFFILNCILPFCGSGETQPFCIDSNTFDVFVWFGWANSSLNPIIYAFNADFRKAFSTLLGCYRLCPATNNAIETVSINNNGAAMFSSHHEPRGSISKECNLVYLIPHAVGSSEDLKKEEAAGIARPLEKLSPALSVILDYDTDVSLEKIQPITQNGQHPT
Sequence of DNA polymerase III PolC-type (Bacillus subtilis (strain 168)) (P13267 whole entry, looked up): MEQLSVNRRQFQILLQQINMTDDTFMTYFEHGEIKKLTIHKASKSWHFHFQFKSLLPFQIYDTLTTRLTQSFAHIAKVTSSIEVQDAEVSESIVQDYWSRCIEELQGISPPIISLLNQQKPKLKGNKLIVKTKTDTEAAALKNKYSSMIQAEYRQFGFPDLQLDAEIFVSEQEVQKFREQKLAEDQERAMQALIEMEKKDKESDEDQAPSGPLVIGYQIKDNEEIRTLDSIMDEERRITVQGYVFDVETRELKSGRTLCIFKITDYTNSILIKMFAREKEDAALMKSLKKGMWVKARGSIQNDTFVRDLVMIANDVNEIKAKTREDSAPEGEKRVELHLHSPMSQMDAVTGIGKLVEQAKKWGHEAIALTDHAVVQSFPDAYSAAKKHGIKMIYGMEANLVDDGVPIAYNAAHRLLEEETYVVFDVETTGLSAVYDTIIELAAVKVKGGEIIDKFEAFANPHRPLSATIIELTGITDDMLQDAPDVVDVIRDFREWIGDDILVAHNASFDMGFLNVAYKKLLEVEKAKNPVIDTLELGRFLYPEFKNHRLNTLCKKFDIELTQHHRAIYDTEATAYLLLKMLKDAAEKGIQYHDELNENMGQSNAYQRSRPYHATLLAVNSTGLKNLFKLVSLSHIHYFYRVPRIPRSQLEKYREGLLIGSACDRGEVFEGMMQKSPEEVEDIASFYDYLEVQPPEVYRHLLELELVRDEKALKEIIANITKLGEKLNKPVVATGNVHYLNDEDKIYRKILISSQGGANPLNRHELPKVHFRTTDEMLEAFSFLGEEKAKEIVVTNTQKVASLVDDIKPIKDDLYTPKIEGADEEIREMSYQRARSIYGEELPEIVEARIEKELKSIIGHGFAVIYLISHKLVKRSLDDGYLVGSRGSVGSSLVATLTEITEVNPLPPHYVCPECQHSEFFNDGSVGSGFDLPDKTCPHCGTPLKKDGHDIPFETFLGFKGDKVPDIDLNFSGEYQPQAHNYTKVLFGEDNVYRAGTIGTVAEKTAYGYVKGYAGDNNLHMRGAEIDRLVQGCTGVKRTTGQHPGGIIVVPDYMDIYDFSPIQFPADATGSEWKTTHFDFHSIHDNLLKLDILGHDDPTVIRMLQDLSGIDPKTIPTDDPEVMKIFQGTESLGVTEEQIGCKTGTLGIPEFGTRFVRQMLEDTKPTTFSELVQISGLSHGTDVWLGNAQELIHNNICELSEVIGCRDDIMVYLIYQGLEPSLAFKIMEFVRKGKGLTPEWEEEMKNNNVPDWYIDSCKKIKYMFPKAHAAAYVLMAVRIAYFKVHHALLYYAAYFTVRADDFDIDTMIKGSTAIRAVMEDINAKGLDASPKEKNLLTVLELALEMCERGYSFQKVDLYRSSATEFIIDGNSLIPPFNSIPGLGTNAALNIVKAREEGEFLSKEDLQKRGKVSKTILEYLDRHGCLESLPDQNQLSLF
Sequence of M-phase phosphoprotein 8 (Homo sapiens) (Q99549 whole entry, looked up): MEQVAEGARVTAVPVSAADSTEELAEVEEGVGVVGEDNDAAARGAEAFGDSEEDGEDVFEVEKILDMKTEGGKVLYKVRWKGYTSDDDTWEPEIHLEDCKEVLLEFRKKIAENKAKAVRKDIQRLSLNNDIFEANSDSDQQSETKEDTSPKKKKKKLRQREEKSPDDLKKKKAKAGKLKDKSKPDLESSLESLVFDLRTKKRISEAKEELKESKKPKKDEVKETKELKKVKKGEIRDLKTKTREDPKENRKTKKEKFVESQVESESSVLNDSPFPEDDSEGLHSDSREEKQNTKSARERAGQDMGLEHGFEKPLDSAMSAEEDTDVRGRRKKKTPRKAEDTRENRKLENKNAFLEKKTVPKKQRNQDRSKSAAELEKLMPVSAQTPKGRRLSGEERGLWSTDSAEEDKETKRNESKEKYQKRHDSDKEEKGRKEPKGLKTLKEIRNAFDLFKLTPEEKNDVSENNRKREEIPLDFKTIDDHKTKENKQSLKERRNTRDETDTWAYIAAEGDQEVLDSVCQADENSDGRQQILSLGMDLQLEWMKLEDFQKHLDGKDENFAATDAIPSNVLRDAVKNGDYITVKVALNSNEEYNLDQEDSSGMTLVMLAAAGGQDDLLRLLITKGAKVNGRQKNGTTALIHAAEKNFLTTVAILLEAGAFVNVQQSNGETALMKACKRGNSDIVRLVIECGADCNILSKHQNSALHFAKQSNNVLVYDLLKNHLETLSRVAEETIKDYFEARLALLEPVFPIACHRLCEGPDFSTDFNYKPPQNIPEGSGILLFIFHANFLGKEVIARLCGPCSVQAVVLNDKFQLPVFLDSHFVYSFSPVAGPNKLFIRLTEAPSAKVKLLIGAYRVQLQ
Sequence of Chromobox protein homolog 1 (Homo sapiens) (P83916 whole entry, looked up): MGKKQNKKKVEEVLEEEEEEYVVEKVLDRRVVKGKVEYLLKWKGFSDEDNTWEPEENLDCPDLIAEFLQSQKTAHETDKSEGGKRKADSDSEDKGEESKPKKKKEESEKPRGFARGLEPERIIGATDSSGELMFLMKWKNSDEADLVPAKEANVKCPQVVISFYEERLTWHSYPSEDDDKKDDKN

NC(=O)NO
not listed: [17] | [18] | [19] | [20]
inactive: all other assays above

COc1cc2c(c(OC)c1OC)-c1ccc(OC)c(=O)cc1[C@@H](NC(C)=O)CC2
not listed: [4] | [7] | [8] | [10] | [19] | [20]
inactive: all other assays above

CN1CCN(C2=Nc3cc(Cl)ccc3Nc3ccccc32)CC1
inactive: [1] | [2] | [3] | [4] | [5] | [7] | [11] | [13]

COc1cc2nc(N3CCN(C(=O)C4COc5ccccc5O4)CC3)nc(N)c2cc1OC (stereo not drawn)
active: [6] 4.15 µM
not listed: [4] | [7] | [8] | [10] | [16] | [17] | [20]
inactive: all other assays above

Clc1ccc2nsnc2c1NC1=NCCN1
not listed: [6] | [12] | [13] | [17] | [19] | [20]
inactive: all other assays above

CN(Cc1cnc2nc(N)nc(N)c2n1)c1ccc(C(=O)N[C@@H](CCC(=O)O)C(=O)O)cc1
79.4 µM (active) and inactive: [9]
not listed: [7] | [10] | [17] | [19] | [20]
inactive: all other assays above

Clc1ccc(C(c2ccccc2Cl)C(Cl)Cl)cc1 (stereo not drawn)
not listed: [7] | [10] | [17] | [19] | [20]
inactive: all other assays above

Cn1c(=O)c2[nH]cnc2n(C)c1=O
not listed: [4] | [7] | [19] | [20]
inactive: all other assays above

CS(=O)(=O)Nc1ccc([N+](=O)[O-])cc1Oc1ccccc1
active: [20] 8.91 µM
not listed: [7] | [8] | [17] | [19]
inactive: all other assays above

NCCS(=O)(=O)O
not listed: [7] | [17] | [19] | [20]
inactive: all other assays above

CC(C(=O)O)c1cccc(C(=O)c2ccccc2)c1 (stereo not drawn)
not listed: [7] | [8] | [17] | [19] | [20]
inactive: all other assays above

COc1nc(C)nc(Cl)c1NC1=NCCN1
not listed: [7] | [17] | [19] | [20]
inactive: all other assays above

Nc1c2c(nc3ccccc13)CCCC2
not listed: [5] | [6] | [17] | [18] | [19] | [20]
inactive: all other assays above

O=C(c1ccc(F)cc1)C1CCN(CCn2c(=O)[nH]c3ccccc3c2=O)CC1
active: [16] 5.62 µM
not listed: [6] | [7] | [17] | [19] | [20]
inactive: all other assays above
